An excerpt weighted towards active compounds, which were near 1.1% of everything screened.
mIDH1 inhibitor: qHTS for Inhibitors of mutant isocitrate dehydrogenase 1 (IDH1): qHTS; 0.093% of 390,000 active; Isocitrate dehydrogenase [NADP] cytoplasmic (Homo sapiens), O75874; AID 602179, 2012; Potency, µM (doses to about 76.6 µM), without a hit: at the top dose activity change, negative = inhibition, hits mostly inhibitors; IDH1-R132H enzyme, NADPH consumption, diaphorase/resazurin fluorescence; further: nearly all actives have a fitted effect of over 65% in size
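IDH1-R132H (0.5 ug/mL dispensed) in pH 7.5 Tris buffer was preincubated 30 min with compound, then given a substrate mix of 0.016 mM NADPH and 2 mM alpha-KG for 80 min at room temperature; remaining NADPH was read by diaphorase/resazurin fluorescence.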
rTrxR1 inhibitor: qHTS Assay for Inhibitors of Mammalian Selenoprotein Thioredoxin Reductase 1 (TrxR1): qHTS | recombinant rTrxR1, NADPH fluorescence consumption, selenite substrate | AID 588453, 2011 | Thioredoxin reductase 1, cytoplasmic (Rattus norvegicus), O89049 | 1% of 390,000 active | Potency, µM (doses to about 114 µM), for the others: at the highest dose activity change, negative = inhibition, hits mostly inhibitors; further: nearly all actives have a fitted effect of over 65% in size
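Rat TrxR1 (90 nM in the dispensed reagent) was pre-reduced with 400 uM NADPH for 5 min at room temperature, then incubated with compound for 15 min. After 400 uM selenite was added, NADPH fluorescence (Ex 340/Em 450 nm) was followed for 8 min.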
Eya2 inh: qHTS Assay for Inhibitors of the Phosphatase Activity of Eya2; Protein phosphatase EYA2 (Homo sapiens), O00167; recombinant Eya2, OMFP fluorescence dephosphorylation (OMFP is methylfluorescein phosphate); Potency, µM (series often up to 76.9 µM), for inactives: top-dose activity, negative = inhibition, most hits filed as inhibitors; 0.006% of 330,000 active; AID 488837, 2010
Target sequence (O00167 whole entry, looked up): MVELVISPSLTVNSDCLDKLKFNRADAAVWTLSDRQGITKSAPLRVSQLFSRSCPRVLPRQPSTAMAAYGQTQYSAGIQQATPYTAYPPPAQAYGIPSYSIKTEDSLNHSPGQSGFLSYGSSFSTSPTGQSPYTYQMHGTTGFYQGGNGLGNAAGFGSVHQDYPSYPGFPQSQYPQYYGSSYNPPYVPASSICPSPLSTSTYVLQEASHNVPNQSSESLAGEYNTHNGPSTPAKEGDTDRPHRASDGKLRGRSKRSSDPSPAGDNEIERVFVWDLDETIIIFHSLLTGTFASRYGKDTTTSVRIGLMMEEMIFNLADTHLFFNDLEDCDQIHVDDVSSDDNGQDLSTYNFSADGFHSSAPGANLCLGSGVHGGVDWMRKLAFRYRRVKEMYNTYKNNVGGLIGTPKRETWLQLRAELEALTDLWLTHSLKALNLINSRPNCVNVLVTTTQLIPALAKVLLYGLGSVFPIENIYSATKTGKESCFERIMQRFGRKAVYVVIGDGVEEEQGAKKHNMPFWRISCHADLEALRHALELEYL
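Eya2 (0.2 uM) preincubated 10 min at ambient with compound, then OMFP substrate added at 50 uM; 10 min reaction in 50 mM HEPES pH 7.5, 50 mM NaCl, 5 uM MgCl2, 0.05% BSA, 1 mM DTT. Fluorescence read at Ex 485/Em 525 nm.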
RGS4 inhibitor: Inhibitors of Regulator of G Protein Signaling (RGS) 4: qHTS. 0.039% of 390,000 active. Regulator of G-protein signaling 4 (Homo sapiens), P49798. AID 504845, 2011. Potency, µM (series often up to 114 µM), without a hit: at the highest dose activity change, negative = inhibition, usual class: inhibitors. Transcreener GDP fluorescence polarization, RGS4-accelerated GTP hydrolysis; further: nearly all actives have a fitted effect of over 75% in size
Target sequence (P49798 whole entry, looked up): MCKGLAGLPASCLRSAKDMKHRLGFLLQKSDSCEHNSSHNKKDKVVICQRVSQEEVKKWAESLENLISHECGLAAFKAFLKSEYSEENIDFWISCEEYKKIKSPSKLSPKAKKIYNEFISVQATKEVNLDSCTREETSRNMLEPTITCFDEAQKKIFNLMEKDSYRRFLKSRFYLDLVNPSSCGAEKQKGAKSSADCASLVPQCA
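MLSMR compounds (23 nl, pin-transferred) preincubated 10 min at room temperature with a 500nM (2x) first reagent, then RGS4 at 900nM (2x) plus Transcreener GDP mix added; fluorescence polarization (620/688 nm) read before and after 90 min at 30 °C.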
TrxR1 substrate: qHTS Assay for Substrates of Mammalian Selenoprotein Thioredoxin Reductase 1 (TrxR1): qHTS; AID 588456, 2011; 0.01% of 390,000 active; Thioredoxin reductase 1, cytoplasmic (Rattus norvegicus), O89049; purified TrxR1 substrate turnover, NADPH consumption readout; Potency, µM (titrated, usually from 114 µM), inactives show at the top dose activity change, negative = substrate turnover; further: nearly all actives have a fitted effect of over 50% in size
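Rat TrxR1, dispensed at 90 nM, was prereduced with 400 uM NADPH (final) for 5 min at ~22 deg C, then incubated with compound 15 min before 400 uM selenite. A first-read NADPH fluorescence drop versus no-compound background flagged substrates.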
* marks the source's active call; other numbers are inactive results; ? = inconclusive; / = not tested or not shown; ! = repeats disagree; [ ] = dose if it differs, or a comment. The call rests on the fitted dose curve; in most records, active means well fitted curve in the direction sought with a large enough effect; inconclusive means small, poorly fitted or top-dose-only effect, or another doubt; inactive means no such curve, though single readings can be large; an effect the other way counts as inactive or inconclusive. On the % scale 0 is the no-effect control and ±100 the full control effect; potency means the concentration at half of the fitted maximal effect.

SMILES	mIDH1 inhibitor	rTrxR1 inhibitor	Eya2 inh	RGS4 inhibitor	TrxR1 substrate
Cc1ccc(C(C[N+](=O)[O-])n2nc(C)cc2C)cc1 (stereo unspecified)	7%	5.6µM*	4%	?	-4%
Nc1ccc(O)cc1	/	14µM*	/	?	?
COc1ccccc1C(=O)Nc1ccccc1SC(=O)c1ccccc1OC	10%	-7%	-1%	-51%	-3%
CCCCN(CCCC)C(=O)c1cc(Cl)ccc1[N+](=O)[O-]	3%	-23%	-13%	19%	-13%
C/C=C\C=C/C(=O)Nc1cccc(C2=NOC3(C2)C[C@H](C(N)=O)N(C(=O)Cc2ccc([N+](=O)[O-])cc2)C3)c1 (stereo partly specified)	-10%	7.9µM*	2%	?	8%[57.1 µM]
Cc1ccc(-c2nn3c(C)nnc3s2)cc1NC(=O)c1ccc(-c2cccc(Cl)c2)o1	4%	35µM*	-8%	?	-5%
COc1ccc(NC(=S)Nc2ncccc2C)c(OC)c1	5%	1.8µM*	-11%	4%	6%
CS(=O)(=O)c1ncc(Cl)c(C(=O)Nc2ccc3ccccc3c2)n1	16%	13µM*	1%	?	8%
C#CCSc1nccc(-c2nn(-c3ccc(C)cc3)ccc2=O)n1	8%	79µM*	-1%	?	20%
CCCN1C(=O)CC(c2ccco2)Sc2ccccc21 (stereo unspecified)	2%	?	22%	-30%	9%
S=C(Nc1ccccc1)Nc1nccs1	-8%	?	2%	11µM*!	12%[57.1 µM]
COc1cccc(S(=O)(=O)Nc2cccc(C(=O)N3CCCCCC3)c2)c1	2%	10%	1%	-24%	6%
O=C(O)CCc1ccc(-c2ccccc2)n1-c1ccc(C(=O)O)cc1	1%	79µM*	-1%	-25%	5%
COc1cc(OC)cc(C(=O)Nc2ccc(NC(=O)c3ccco3)c(C)c2)c1	1%	25µM*	-5%	-4%	-3%
N#CC1=C(N)C2=CCCC[C@H]2[C@H](c2ccc(Br)cc2)C1(C#N)C#N	?	5µM*	3%	?	3%
CCc1cccc(CC)c1NC(=O)C[n+]1cccc(C(N)=O)c1	3%	9%[57.1 µM]	0%	-16%	10%[57.1 µM]
C=CCNC(=O)N1c2ccccc2Sc2ccccc21	9%	17%[57.1 µM]	8%	27%	2%[57.1 µM]
O=C(CCN1C(=O)/C(=C/c2ccc(F)cc2)SC1=S)Nc1cc([N+](=O)[O-])ccc1O	-4%	23%	6%	-28%	-1%
CNc1cccccc1=S	-3%	7.9µM*	-5%	?	-2%
CC(C)(C)c1ccc(-n2ncc3c2CCCC3NC(=O)c2ccco2)cc1 (stereo unspecified)	16%	/	/	/	/
Cc1ccc(NC(=O)NCc2cccnc2)cc1Cl	7%	20%	-10%	-9%	0%
COc1ccc(-c2c(C#Cc3ccsc3)c3cc(-c4ccc5[nH]ccc5c4)ccc3n2C)cc1	-8%	18%[57.1 µM]	-1%	1%	21%[57.1 µM]
Cc1cc(C)c2c(c1)C1C=CCC1C(C(=O)O)N2 (stereo unspecified)	/	1.4µM*	/	?	1%
Cc1ccc(CCSc2ccc(F)cc2)cn1	5%	20%[11.4 µM]	8%	-12%	5%[11.4 µM]
CS(=O)(=O)N(CCc1ccccc1)CC(=O)NCc1ccccc1Cl	-2%	14%	?	8%	1%
SMILES	mIDH1 inhibitor	rTrxR1 inhibitor	Eya2 inh	RGS4 inhibitor	TrxR1 substrate
CCOC(=O)C1=C(C)NC(C)=C(C(=O)OCC)C1	3%	9%	-9%	-4%	5%
CC(C)[C@H](NC(=O)c1ccc(Cl)cc1)C(=O)OCC(=O)N1CCN(c2ccccc2)CC1	2%	32µM*	5%	8%	2%
O=C(c1cccs1)c1no[n+]([O-])c1C(=O)c1cccs1	1%	0.71µM*	-23%	-37%	4%
Cc1cc(C)nc(NN2C(=O)C=CC2=O)n1	4%	7.9µM*	-9%	?	12%
COc1ccc(C)cc1C(=O)CCC(=O)N1CCN(c2ccccc2F)CC1	0%	-8%	-18%	13%	-10%
COc1cccc(C(=O)C(CCC#N)c2ccccc2)c1 (stereo unspecified)	4%	/	/	/	/
COc1cc(NS(=O)(=O)c2ccc(NC(=S)NC(=O)/C=C/c3ccco3)cc2)ncn1	-8%	56µM*	1%	-19%	-17%
Cc1ccccc1Nc1c(-c2cccc(O)c2)nc2ccc(Br)cn12	-1%	14%	/	3%	2%
CCOC(=O)CSc1nnc(NCC(=O)OC)c(=O)[nH]1	1%	10µM*	-16%	?	3%
Cc1cc(N2CCOCC2)n2ncc(-c3ccc(Cl)cc3)c2n1	3%	73%	15%	-5%	157%
CCc1nnc(NC(=O)CSc2ccc(-c3ccco3)nn2)s1	-2%	14%[57.1 µM]	6%	-8%	6%
O=C(Nc1ccccc1)Nc1ccc(Oc2ncnc3cc(Cl)ccc23)nc1	4%	27%	2%	-8%	7%
O=C(/C=C/c1ccco1)NC(=S)Nc1cccc(C(=O)O)c1	10%	40µM*	2%	-38%	-2%
O=C(c1ccccc1O)N1CCOCC1	2%	10%	11%	-9%	8%
Nc1ccc(/C=C2\C=Cc3ccccc32)cc1	/	-14%[0.0914 µM]	/	/	-4%
O=C(OCn1ncc(Br)c(Br)c1=O)c1ccc(F)cc1	-5%	1.8µM*	-13%	?	13%
O=C(/C=C/c1ccc(Br)o1)OCc1ccccc1	-1%	?	-7%	-5%	-1%
COC(=O)c1c(C)[nH]c(C(=O)/C=C/c2cccc(Cl)c2)c1C	2%	2%	14%	19%	4%

Screens deposited in PubChem by National Center for Advancing Translational Sciences (NCATS).
